# Reference: PubChem BioAssay (NCATS)
# Where “and” joins values, the source holds several entries; their conditions need not be identical. Identical values can stand only once. Results filed as inconclusive are left out. More than one record can exist for a structure, and the calls need not agree. Calls of active or inactive are those of the source. Unless noted, calls come from the whole dose curve.
# What was measured:
# [1] = AP1 Signaling Pathway (AID 357; active = well fitted curve in either direction with a large enough effect, not every such curve was filed as active;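 note: ME-180 reporter cells stimulated with EGF at its EC50 level; % is set by controls: 0 for no effect and ±100 for the full control effect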); conditions: ME-180 (cervical carcinoma) AP-1-bla reporter, EGF-induced, beta-lactamase ratio, 5 h
# Summary of the method: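 AP-1-bla ME-180 cells, Opti-MEM + 0.5% dialyzed FBS, plated overnight 37 °C. Cpd titration + EC50 EGF, 5 h 37 °C. CCF4 2.5 h RT; ex 405, em 460/530 ratio → %activity, AC50.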
# [2] = NFAT Signaling Pathway (AID 444; active = well fitted curve in either direction with a large enough effect, not every such curve was filed as active;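 note: carbachol stimulus at about its EC50 of 1 µM final; % is set by controls: 0 for no effect and ±100 for the full control effect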); conditions: Jurkat NFAT-bla M1, carbachol, beta-lactamase ratio, 5 h; at 38 µM (top of the series) unless noted
# Summary of the method: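 Jurkat cells with NFAT-driven β-lactamase reporter and co-expressed M1 receptor, stimulated with carbachol (final 1 uM, ~EC50), compound titration, 5 h at 37 °C. CCF4 loaded 1 h at RT; 460/530 nm ratio gave %activity and AC50.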
# [3] = target: Cytochrome P450 1A2 (Homo sapiens) (UniProt P05177); test: p450-cyp1a2 (AID 410); conditions: recombinant CYP1A2, luciferin-ME demethylation, luminescence; series mostly up to 57 µM; note: potency is the fitted concentration of half-maximal effect;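 for activity change, negative = inhibition: -100% = full effect of reference inhibitor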
# Summary of the method: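 Human CYP1A2 (20nM) demethylated Luciferin-ME at its Km (100uM) in 100mM KPO4. After 10 min compound preincubation, NADPH regeneration ran the reaction 60 min at room temperature. Luciferin was read by luminescence, normalized to 57 uM furafylline.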
# [4] = Cell Viability - BJ (AID 421); conditions: BJ fibroblast viability, qHTS;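 note: potency is the fitted concentration of half-maximal effect; cells exposed to compound for 40 hours at 37 °C before readout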
# Summary of the method: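 Luminescent ATP signal (CellTiter-Glo, 20 min at room temperature) served as the read-out of viable BJ cells after 40 hours of compound treatment. Responses were scaled between DMSO and 100 uM tamoxifen, and AC50 values were obtained by Hill modeling.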
# [5] = Cell Viability - Jurkat (AID 426;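 active = dose-dependent loss of cell ATP signal giving a full or clear fitted curve, ranked by lower potency value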; note: potency is the fitted concentration of half-maximal effect); conditions: qHTS
# Summary of the method: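 Jurkat (clone E6-1, human T-cell leukemia) cells, 5000/well in complete medium, were exposed to compound for 40 hr at 37 °C. Viability was read as intracellular ATP by CellTiter-Glo luminescence; AC50 came from Hill fits of concentration-response data.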
# [6] = Cell Viability - Hek293 (AID 427;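 active = compounds whose dose-response curve shows a full or clear partial loss of cell viability, called from curve shape rather than a numeric limit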;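 note: potency is the fitted concentration of half-maximal effect; cells exposed to compound for 40 hours at 37 °C before reading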); conditions: qHTS
# Summary of the method: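 Luminescent ATP read-out (CellTiter-Glo, 20 min RT) after 40 hr compound exposure at 37 °C in complete medium. Signal normalized to DMSO (basal) and 100 uM tamoxifen (100% inhibition); concentration-response fitted with the standard Hill equation to give AC50.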
# [7] = Cell Viability - HepG2 (AID 433); conditions: qHTS;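 note: potency is the fitted concentration of half-maximal effect; potency for ATP loss meaning cytotoxicity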
# Summary of the method: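 HepG2 cells, 1500 per well, treated 40 hr at 37 °C in complete medium; viability from intracellular ATP by CellTiter-Glo luminescence. Normalized to DMSO and 100 uM tamoxifen; AC50 from Hill fit of qHTS concentration-response.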
# [8] = Cell Viability - MRC5 (AID 434); conditions: MRC5 lung fibroblast viability, qHTS;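 note: potency is the fitted concentration of half-maximal effect; potency reflects cytotoxicity seen as loss of intracellular ATP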
# Summary of the method: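 MRC5 normal human lung fibroblasts, 1500 cells/well, exposed to compound for 40 hr at 37 C. Cellular ATP was read by CellTiter-Glo luminescence; data normalized to DMSO and 100 uM tamoxifen, with AC50 from Hill fits.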
# [9] = Cell Viability - SK-N-SH (AID 435); conditions: SK-N-SH neuroblastoma cell viability qHTS;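 note: potency is the fitted concentration of half-maximal effect; compound exposure lasted 40 h at 37 °C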
# Summary of the method: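 SK-N-SH neuroblastoma cells (1500/well) treated 40 h at 37 °C in complete medium; viability read as cellular ATP by CellTiter-Glo luminescence. Normalized to DMSO and 100 uM tamoxifen; AC50 from Hill fits of qHTS concentration-response.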
# Sequence of Cytochrome P450 1A2 (Homo sapiens) (P05177 whole entry, looked up): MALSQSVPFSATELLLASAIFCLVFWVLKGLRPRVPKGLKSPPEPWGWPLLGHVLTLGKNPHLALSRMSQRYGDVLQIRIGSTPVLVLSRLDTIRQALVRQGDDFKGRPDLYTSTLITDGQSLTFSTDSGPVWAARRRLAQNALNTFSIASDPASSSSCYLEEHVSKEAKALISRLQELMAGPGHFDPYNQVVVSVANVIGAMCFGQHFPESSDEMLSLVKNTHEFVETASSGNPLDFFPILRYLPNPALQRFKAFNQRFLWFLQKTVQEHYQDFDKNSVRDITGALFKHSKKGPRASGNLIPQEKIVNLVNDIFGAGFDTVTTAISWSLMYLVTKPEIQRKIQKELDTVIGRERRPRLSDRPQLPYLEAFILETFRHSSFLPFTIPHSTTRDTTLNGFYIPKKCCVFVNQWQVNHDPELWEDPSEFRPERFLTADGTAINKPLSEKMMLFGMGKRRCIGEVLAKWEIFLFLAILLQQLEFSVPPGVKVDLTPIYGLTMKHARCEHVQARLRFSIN
smiles,measurement,setting,value
O=c1[nH]c2cc(Cl)c(Cl)cc2[nH]c1=O,"activity change, negative = inhibition",[1]; at 38 µM (top of the series),-8.09% (inactive)
same,"activity change, negative = inhibition",[2],4.68% (inactive)
N[C@H](CCCP(=O)(O)O)C(=O)O,"activity change, negative = inhibition",[1]; at 38 µM (top of the series),-8.4% (inactive)
same,Potency,[3],inactive and 31.6 µM (active) and 25.1 µM (active)
same,"activity change, negative = inhibition",[2],-6.29% (inactive)
O=c1[nH]c2cc([N+](=O)[O-])c([N+](=O)[O-])cc2[nH]c1=O,"activity change, negative = inhibition",[1]; at 38 µM (top of the series),-3.93% (inactive)
same,Potency,[3],inactive
same,"activity change, negative = inhibition",[2],4.52% (inactive)
COc1ccc(/C=C/C(=O)Nc2ccccc2C(=O)O)cc1OC,"activity change, negative = inhibition",[1]; at 17.2 µM (top of the series),-28.6% (inactive)
same,"activity change, negative = inhibition",[2],22.7% [at 17.2 µM] (inactive)
CC1(C)CCC=[N+]1[O-],"activity change, negative = inhibition",[1]; at 38 µM (top of the series),-4.03% (inactive)
same,Potency,[3],inactive
same,"activity change, negative = inhibition",[2],-6.56% (inactive)
NC(=O)C(=O)O,"activity change, negative = inhibition",[1]; at 38 µM (top of the series),0.648% (inactive)
same,Potency,[3],inactive
same,"activity change, negative = inhibition",[2],5.77% (inactive)
O=c1[nH]c2cc(C(F)(F)F)ccc2n1-c1cc(C(F)(F)F)ccc1O,"activity change, negative = inhibition",[1]; at 38 µM (top of the series),-14.9% (inactive)
same,"activity change, negative = inhibition",[2],7.55% (inactive)
COc1ccccc1N1CCN(CCN(C(=O)c2ccc(I)cc2)c2ccccn2)CC1,"activity change, negative = inhibition",[1]; at 38 µM (top of the series),-13.6% (inactive)
same,"activity change, negative = inhibition",[2],-16.4% (inactive)
O=C(O)c1cc(=O)c2ccccc2[nH]1,"activity change, negative = inhibition",[1]; at 38 µM (top of the series),5.32% (inactive)
same,"activity change, negative = inhibition",[2],13.2% (inactive)
O=C(O)Cc1ccc(-c2ccccc2)cc1,"activity change, negative = inhibition",[1]; at 17.2 µM (top of the series),3.75% (inactive) and 6.11% (inactive)
same,"activity change, negative = inhibition",[2],-2.29% [at 17.2 µM] (inactive) and -12.1% [at 17.2 µM] (inactive)
CN1CCc2ccccc2Cc2[nH]c3ccccc3c2CC1,"activity change, negative = inhibition",[1]; at 38 µM (top of the series),8.89% (inactive)
same,"activity change, negative = inhibition",[2],-7.31% (inactive)
Cc1c(N)c(=O)n(-c2ccccc2)n1C,"activity change, negative = inhibition",[1]; at 17.2 µM (top of the series),7.65% (inactive)
same,"activity change, negative = inhibition",[2],-9.93% [at 17.2 µM] (inactive)
C[C@@H](NC(=O)/C(C#N)=C/c1ccc(O)c(O)c1)c1ccccc1,Potency,[3],31.6 µM (active)
Oc1cc2c(cc1O)CN(C(=S)NCCc1ccc(Cl)cc1)CCC2,Potency,[3],12.6 µM (active) and 20 µM (active)
same,"activity change, negative = inhibition",[2],-18.1% (inactive)
O=C(O)/C=C\C(=O)O,Potency,[4],> 92 µM (inactive)
same,Potency,[5],> 92 µM (inactive)
same,Potency,[6],> 92 µM (inactive)
same,Potency,[7],> 92 µM (inactive)
same,Potency,[8],> 92 µM (inactive)
same,Potency,[9],> 92 µM (inactive)
S=c1[nH]c2ccccc2s1,Potency,[4],> 92 µM (inactive)
same,Potency,[5],> 92 µM (inactive)
same,Potency,[6],> 92 µM (inactive)
same,Potency,[7],> 92 µM (inactive)
same,Potency,[8],> 92 µM (inactive)
same,Potency,[9],> 92 µM (inactive)
C#C[C@]1(O)CC[C@H]2[C@@H]3CCc4cc(O)ccc4[C@H]3CC[C@@]21C,Potency,[4],> 92 µM (inactive)
same,Potency,[6],> 92 µM (inactive)
same,Potency,[7],> 92 µM (inactive)
same,Potency,[9],25.5 µM (inactive)
O=C(O)c1cc(O)c(O)c(O)c1,Potency,[4],> 92 µM (inactive)
same,Potency,[7],> 92 µM (inactive)
same,Potency,[8],> 92 µM (inactive)
N.N.O=C(O)C1(C(=O)O)CCC1.[Pt],"activity change, negative = inhibition",[1]; at 38 µM (top of the series),-8.77% (inactive)
same,"activity change, negative = inhibition",[2],13.9% (inactive)
O=C(Nc1ccccc1)c1cc([N+](=O)[O-])ccc1Cl,Potency,[3],5.01 µM (active) and 631 nM (active)
same,"activity change, negative = inhibition",[2],-5% (inactive)
COc1cc(CNC(=O)CCCC/C=C/C(C)C)ccc1O,Potency,[4],> 92 µM (inactive)
same,Potency,[5],> 92 µM (inactive)
same,Potency,[6],> 92 µM (inactive)
same,Potency,[7],> 92 µM (inactive)
same,Potency,[8],> 92 µM (inactive)
same,Potency,[9],> 92 µM (inactive)
Ic1ccc(N2CCN(Cc3c[nH]c4ncccc34)CC2)cc1,"activity change, negative = inhibition",[2],0.65% (inactive)
c1ccc2sc(SSc3nc4ccccc4s3)nc2c1,Potency,[4],> 92 µM (inactive)
same,Potency,[5],> 92 µM (inactive)
same,Potency,[6],> 92 µM (inactive)
same,Potency,[7],> 92 µM (inactive)
same,Potency,[8],> 92 µM (inactive)
same,Potency,[9],> 92 µM (inactive)
Nc1ccc([N+](=O)[O-])cc1O,Potency,[4],> 92 µM (inactive)
same,Potency,[5],> 92 µM (inactive)
same,Potency,[6],> 92 µM (inactive)
same,Potency,[7],> 92 µM (inactive)
same,Potency,[8],> 92 µM (inactive)
same,Potency,[9],> 92 µM (inactive)
CN1CCC[C@H]1c1cccnc1,Potency,[4],> 92 µM (inactive)
same,Potency,[5],> 92 µM (inactive)
same,Potency,[6],> 92 µM (inactive)
same,Potency,[7],> 92 µM (inactive)
same,Potency,[8],> 92 µM (inactive)
same,Potency,[9],> 92 µM (inactive)
CN(C)c1ccc(N=NS(=O)(=O)O)cc1,Potency,[4],> 92 µM (inactive)
same,Potency,[6],> 92 µM (inactive)
same,Potency,[8],> 92 µM (inactive)
same,Potency,[9],> 92 µM (inactive)
CC(C)NCC(O)COc1cccc2ccccc12 (stereo not drawn),Potency,[4],> 92 µM (inactive)
same,Potency,[6],> 92 µM (inactive)
same,Potency,[7],> 92 µM (inactive)
same,Potency,[8],> 92 µM (inactive)
same,Potency,[9],> 92 µM (inactive)
